Source: PubChem BioAssay (NCATS)
Inconclusive results are not listed. Where a call stands in place of a potency, no number is given. Activity calls are given as the source filed them. Calls follow the shape of the dose curve; as a rule, active = well fitted cell-killing curve with a large enough effect; inconclusive = small, poorly fitted or top-dose-only effect; inactive = flat fitted curve, though single readings scatter.

Test: Cellular viability qHTS for adrenocortical cancer (ACC) cell line NCI-H295R (AID 1963990); also: nearly all actives have a fitted effect of over 60% in size
Details: CellTiter-Glo ATP luminescence, 48 h; series mostly up to 46.1 µM
Summary of the method: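 Adrenocortical carcinoma cells, suspended at 300 000 cells/mL in serum-free DMEM plus ITS, rested overnight before pin transfer of compound. After two days' incubation, ATP-dependent luminescence was recorded and curve-fitted.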
Potency is read from the fitted curve at half-maximal effect.

SMILES	Potency
CO/N=C(/C(=O)N[C@@H]1C(=O)N2C(C(=O)O)=C(Cn3nnc(C)n3)CS[C@H]12)c1csc(N)n1	inactive
CNc1nc(C)nc(N[C@H]2CCC[C@@H](C(=O)NCc3ccc(C#N)cc3C(F)(F)F)C2)n1	inactive
Nc1nc(N)c2nc(-c3ccccc3)c(N)nc2n1	4.61 µM (active)
Oc1c(I)cc(I)c2cccnc12	3.66 µM (active)
Cl/C(=C\n1cncn1)c1ccc(Cl)cc1Cl	inactive
O=C(O)CCc1nc2ccccc2[nH]1	inactive
O=C(O)P(=O)(O)O	inactive
C[C@H](CN1CCCC1)C(=O)c1ccc(C(F)(F)F)cc1	inactive
CC(C)(C)C(=O)NCCCC(=O)O	inactive
O=C(NCC(=O)N1CC[C@H](NC2CCC(O)(c3ccc(-c4ncccn4)cn3)CC2)C1)c1cccc(C(F)(F)F)c1 (stereo partly drawn)	inactive
CC1CC(OC(=O)C(O)c2ccccc2)CC(C)(C)N1C (stereo not drawn)	inactive
O=c1[nH]c(=O)n([C@H]2O[C@H](CO)[C@@H](O)[C@@H]2O)cc1/C=C\Br	inactive
CCNCc1nc2c(N)nc3ccccc3c2n1CC(C)(C)O	inactive
